Measurements from PubChem BioAssay (NCATS).
Values joined by “and” are separate entries in the source; they are usually repeats but may differ in a detail not shown here. Equal values may be shown once. Results filed as inconclusive are left out. Active and inactive are the calls of the source. Unless noted, calls come from the whole dose curve; as a rule, active = well fitted inhibition curve with a large enough effect; inconclusive = small, poorly fitted or top-dose-only effect; inactive = flat fitted curve, though single readings scatter.

What was measured:
[1] = AP1 Signaling Pathway (AID 357; active = well fitted curve in either direction with a large enough effect, not every such curve was filed as active;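 note: ME-180 reporter cells stimulated with EGF at its EC50 level; % is set by controls: 0 for no effect and ±100 for the full control effect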); details: ME-180 AP-1-bla reporter, EGF-induced, beta-lactamase ratio, 5 h
Method in brief: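 A ratiometric CCF4 readout (405 nm excitation; 460 and 530 nm emission) quantified AP-1-driven beta-lactamase in ME-180 cells after 5 h with compound and EC50 EGF; AC50 values were derived for activators and inhibitors.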

[2] = target: Cytochrome P450 1A2 (Homo sapiens) (UniProt P05177); test: p450-cyp1a2 (AID 410; calls by dose curve; note: potency is the fitted concentration of half-maximal effect;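 for activity change, negative = inhibition: -100% = full effect of reference inhibitor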)
Cytochrome P450 1A2 (Homo sapiens), sequence (P05177 whole entry, looked up): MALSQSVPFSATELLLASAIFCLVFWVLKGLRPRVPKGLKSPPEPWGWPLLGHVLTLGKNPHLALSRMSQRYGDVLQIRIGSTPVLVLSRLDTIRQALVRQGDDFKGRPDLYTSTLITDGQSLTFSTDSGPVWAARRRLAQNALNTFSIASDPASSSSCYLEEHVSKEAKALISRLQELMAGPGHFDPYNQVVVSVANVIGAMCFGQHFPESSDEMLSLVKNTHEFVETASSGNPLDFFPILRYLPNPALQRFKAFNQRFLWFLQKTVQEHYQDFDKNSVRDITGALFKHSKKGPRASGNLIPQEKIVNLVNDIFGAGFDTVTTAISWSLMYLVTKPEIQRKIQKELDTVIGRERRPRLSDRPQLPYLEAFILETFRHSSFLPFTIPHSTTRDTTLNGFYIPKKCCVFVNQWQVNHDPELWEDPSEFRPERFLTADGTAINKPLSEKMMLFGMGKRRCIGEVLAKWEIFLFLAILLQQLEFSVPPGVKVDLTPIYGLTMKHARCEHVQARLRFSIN
Method in brief: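 O-Demethylation of luciferin 6' methyl ether by human CYP1A2 is monitored as luciferase luminescence. Substrate sits at Km (100uM); enzyme is 20nM. Values are scaled to 57 uM furafylline as maximal inhibition.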

[3] = NFAT Signaling Pathway (AID 444; active = well fitted curve in either direction with a large enough effect, not every such curve was filed as active;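 note: carbachol stimulus at about its EC50 of 1 µM final; % is set by controls: 0 for no effect and ±100 for the full control effect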); details: Jurkat NFAT-bla M1, carbachol, beta-lactamase ratio, 5 h; at 7.69 µM (top of the series) unless noted
Method in brief: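 Jurkat cells carrying an NFAT-driven β-lactamase reporter and co-transfected muscarinic M1 receptor were treated with compound plus carbachol (1 uM final, an EC50 level) for 5 h at 37 °C. CCF4 loading followed for 1 h at RT; 460/530 nm ratio gave %activity.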

[4] = Stat Signaling Pathway (AID 446; active = well fitted curve in either direction with a large enough effect, not every such curve was filed as active;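 note: ME-180 cervical cancer cells given 40 pM IL-6 alongside compound; SIE-controlled beta-lactamase reporter measured as 460/530 nm FRET emission ratio; % is set by controls: 0 for no effect and ±100 for the full control effect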); details: ME-180 (cervical carcinoma) SIE beta-lactamase reporter, IL-6 stimulated, 5 h
Method in brief: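 Emission at 460 and 530 nm (excitation 405 nm) reports SIE-controlled beta-lactamase in ME-180 cells. Cells received compound with 40 pM IL-6 for 5 hrs at 37 C; data scaled between 300 pM IL-6 and 125 nM JAK-inhibitor controls.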

[5] = target: Glucocorticoid receptor (Homo sapiens) (UniProt P04150); test: GR-GFP Redistribution (AID 450;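 active = compounds whose dose series gives a full or clear partial fitted curve of increased nuclear translocation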; note: potency is the fitted concentration of half-maximal effect); details: U2OS GR-GFP nuclear translocation, laser cytometry, 2 h
Glucocorticoid receptor (Homo sapiens), sequence (P04150 whole entry, looked up, the tested form may be a part): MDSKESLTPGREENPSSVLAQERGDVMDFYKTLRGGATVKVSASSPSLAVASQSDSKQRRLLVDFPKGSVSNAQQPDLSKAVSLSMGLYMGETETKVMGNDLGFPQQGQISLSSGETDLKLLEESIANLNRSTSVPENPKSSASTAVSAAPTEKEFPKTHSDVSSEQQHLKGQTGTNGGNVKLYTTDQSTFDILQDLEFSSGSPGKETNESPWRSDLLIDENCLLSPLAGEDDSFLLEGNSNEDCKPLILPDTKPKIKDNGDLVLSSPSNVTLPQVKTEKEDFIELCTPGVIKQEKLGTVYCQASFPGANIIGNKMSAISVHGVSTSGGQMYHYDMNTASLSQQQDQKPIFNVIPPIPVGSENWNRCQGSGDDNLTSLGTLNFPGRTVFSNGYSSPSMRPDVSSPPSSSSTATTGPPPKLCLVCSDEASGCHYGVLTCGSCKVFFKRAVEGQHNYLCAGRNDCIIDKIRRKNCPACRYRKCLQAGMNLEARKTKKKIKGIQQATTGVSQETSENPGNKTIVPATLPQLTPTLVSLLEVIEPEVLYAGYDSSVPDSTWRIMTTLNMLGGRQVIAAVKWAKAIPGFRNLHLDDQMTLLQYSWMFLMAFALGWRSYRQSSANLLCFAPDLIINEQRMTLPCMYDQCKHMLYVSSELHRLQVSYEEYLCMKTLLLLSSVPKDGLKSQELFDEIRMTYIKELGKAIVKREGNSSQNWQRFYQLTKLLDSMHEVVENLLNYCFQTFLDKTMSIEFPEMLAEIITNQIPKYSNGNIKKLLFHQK

[6] = target: Glucocorticoid receptor (Homo sapiens) (UniProt P04150); test: GR-EFC Redistribution (AID 451; calls by dose curve; note: potency is the fitted concentration of half-maximal effect); details: CHO-K1 GR-EFC translocation, beta-gal luminescence, 2 h
Method in brief: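 CHO-K1 cells stably expressing nuclear-localized β-gal enzyme acceptor and GR fused C-terminally to the enzyme donor fragment; ligand-driven nuclear translocation restores β-gal by complementation. Compounds titrated up to 46 uM final, 2 h at 37 °C; luminescence read.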

[7] = target: Mitogen-activated protein kinase 10 (Mus musculus) (UniProt Q61831); test: JNK3 AlphaScreen Assay (AID 530; active = well fitted curve in either direction with a large enough effect, not every such curve was filed as active;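 note: kinase came from lysate of stimulated human HepG2 cells; signal reports phosphorylation of biotinylated GST-cJun 1-79 at Ser73 with 10 µM ATP; % is set by controls: 0 for no effect and ±100 for the full control effect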)
Method in brief: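 Phosphorylation of biotinylated GST-cJun(1-79) at Ser73 is measured by AlphaScreen proximity luminescence. Enzyme is JNK3 in HepG2 lysates activated with interleukin-1beta and tumor necrosis factor alpha; ATP is 10 uM final.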

[8] = target: 3',5'-cyclic-AMP phosphodiesterase 4B (Homo sapiens) (UniProt Q07343); test: qHTS Assay for Inhibitors of PDE-IV (AID 607; active = well fitted activation curve with a large enough effect in the main read-out, with a control signal flat, not every such curve was filed as active; note: % of control where 0% means no effect)
3',5'-cyclic-AMP phosphodiesterase 4B (Homo sapiens), sequence (Q07343 whole entry, looked up): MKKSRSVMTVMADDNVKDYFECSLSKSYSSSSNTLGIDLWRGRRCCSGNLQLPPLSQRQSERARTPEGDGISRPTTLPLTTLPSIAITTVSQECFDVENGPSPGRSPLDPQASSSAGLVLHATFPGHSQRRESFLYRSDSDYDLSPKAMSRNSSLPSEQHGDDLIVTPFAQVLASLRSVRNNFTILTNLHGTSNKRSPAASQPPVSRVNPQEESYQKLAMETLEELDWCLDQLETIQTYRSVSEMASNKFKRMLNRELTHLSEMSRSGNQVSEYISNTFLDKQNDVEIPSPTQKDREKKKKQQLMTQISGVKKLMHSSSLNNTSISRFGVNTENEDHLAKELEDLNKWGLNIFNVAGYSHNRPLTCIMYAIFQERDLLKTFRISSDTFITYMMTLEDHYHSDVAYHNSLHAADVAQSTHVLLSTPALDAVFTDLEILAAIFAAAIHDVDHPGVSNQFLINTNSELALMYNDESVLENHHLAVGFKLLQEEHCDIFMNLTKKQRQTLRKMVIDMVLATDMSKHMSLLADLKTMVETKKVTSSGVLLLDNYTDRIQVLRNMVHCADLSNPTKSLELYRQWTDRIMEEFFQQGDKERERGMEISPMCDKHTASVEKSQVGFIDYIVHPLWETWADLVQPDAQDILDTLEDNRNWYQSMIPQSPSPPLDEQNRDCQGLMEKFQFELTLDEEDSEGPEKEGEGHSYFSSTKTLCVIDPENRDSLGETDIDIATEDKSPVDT
Method in brief: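 The readout is membrane depolarisation from a cAMP-sensing CNG channel, detected with a potential dye at ex 535/em 590. Cells were HEK293-derived (endogenous PDE-IV) at 1000 cells/well, titrated up to 22.9 uM final.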

[9] = qHTS Assay for Lipid Storage Modulators (AID 1519; calls by dose curve); details: Drosophila S3 cells, BODIPY lipid droplet/cell ratio, laser cytometry, cells loaded with oleic acid; for activity change, negative = inhibition: at 25.7 µM (top of the series)
Method in brief: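 Cells seeded at 5,000 per well were treated with compounds over a concentration series and loaded with oleic acid (400 uM, as added). Lipid droplet fluorescence (488 nm excitation, 500-530 nm channel) was read by laser-scanning cytometry and normalized to 20 uM Triacsin C.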

[10] = target: Ubiquitin carboxyl-terminal hydrolase 1 (Homo sapiens) (UniProt O94782); test: Inhibitors of USP1/UAF1: Pilot qHTS (AID 504865);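 note: rhodamine fluorescence freed from ubiquitin-rhodamine substrate followed over time; top concentration of the series differs between compounds; % is set by controls: 0 for no effect and ±100 for the full control effect; nearly all actives have a fitted effect of over 35% in size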
Ubiquitin carboxyl-terminal hydrolase 1 (Homo sapiens), sequence (O94782 whole entry, looked up): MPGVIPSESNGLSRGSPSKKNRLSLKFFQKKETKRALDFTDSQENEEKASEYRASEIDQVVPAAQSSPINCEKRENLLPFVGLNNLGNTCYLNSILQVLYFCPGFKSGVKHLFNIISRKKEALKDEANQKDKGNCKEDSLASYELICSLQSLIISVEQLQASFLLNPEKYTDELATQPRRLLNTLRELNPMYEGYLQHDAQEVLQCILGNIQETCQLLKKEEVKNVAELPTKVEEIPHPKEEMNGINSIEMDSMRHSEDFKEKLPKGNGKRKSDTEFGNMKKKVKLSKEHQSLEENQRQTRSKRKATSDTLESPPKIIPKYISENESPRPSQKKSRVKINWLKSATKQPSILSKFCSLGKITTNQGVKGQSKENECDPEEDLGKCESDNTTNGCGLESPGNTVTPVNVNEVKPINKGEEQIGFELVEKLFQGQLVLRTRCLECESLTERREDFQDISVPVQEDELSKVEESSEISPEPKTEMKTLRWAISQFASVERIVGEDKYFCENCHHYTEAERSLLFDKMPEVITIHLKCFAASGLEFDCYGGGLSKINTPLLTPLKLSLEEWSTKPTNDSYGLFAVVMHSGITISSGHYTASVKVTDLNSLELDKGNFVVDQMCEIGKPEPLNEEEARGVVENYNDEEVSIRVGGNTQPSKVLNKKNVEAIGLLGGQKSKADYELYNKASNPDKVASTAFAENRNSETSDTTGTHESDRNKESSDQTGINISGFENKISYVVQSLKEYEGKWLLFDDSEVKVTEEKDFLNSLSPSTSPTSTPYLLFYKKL
Method in brief: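 USP1/UAF1 complex (1nM) preincubated with compound 15 min at room temperature, then Ub-Rho substrate (150nM final) added. Fluorescence read kinetically at 480/540 nm, 6 reads every 60 seconds. Buffer: 50mM HEPES pH 7.8, 0.5mM EDTA, 0.1 mg/ml BSA, 1mM TCEP, 0.01% Tween-20.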

[11] = target: Luciferin 4-monooxygenase (Photinus pyralis) (UniProt P08659); test: Biochemical firefly luciferase enzyme assay for NPC (AID 624030);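 note: purified P. pyralis luciferase at 10 nM with luciferin and ATP substrate; 0% = DMSO and -100% = full luciferase inhibition by PTC124 control; nearly all actives have a fitted effect of over 70% in size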
Luciferin 4-monooxygenase (Photinus pyralis), sequence (P08659 whole entry, looked up): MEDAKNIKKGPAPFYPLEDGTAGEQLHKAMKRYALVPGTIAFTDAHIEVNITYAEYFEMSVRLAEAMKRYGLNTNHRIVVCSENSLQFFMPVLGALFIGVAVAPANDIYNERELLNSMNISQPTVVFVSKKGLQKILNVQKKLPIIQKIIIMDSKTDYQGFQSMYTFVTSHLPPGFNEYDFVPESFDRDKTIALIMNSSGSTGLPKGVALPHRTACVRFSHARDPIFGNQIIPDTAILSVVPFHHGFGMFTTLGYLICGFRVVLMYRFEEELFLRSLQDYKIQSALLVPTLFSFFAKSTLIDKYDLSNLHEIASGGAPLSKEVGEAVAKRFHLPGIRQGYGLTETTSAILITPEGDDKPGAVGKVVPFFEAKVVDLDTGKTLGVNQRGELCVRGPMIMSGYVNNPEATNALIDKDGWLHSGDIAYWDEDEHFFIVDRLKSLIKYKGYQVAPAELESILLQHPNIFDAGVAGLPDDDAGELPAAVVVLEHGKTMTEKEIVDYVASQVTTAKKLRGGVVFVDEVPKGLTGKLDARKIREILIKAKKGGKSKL
Method in brief: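 Counter-screen for direct inhibition of the luciferase enzyme by approved-drug library compounds, run at 10 nM enzyme in 50 mM Tris acetate (final). Luminescence was read within 5 min of enzyme-buffer addition and normalized to PTC124 versus DMSO (0%).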

[12] = qHTS profiling for inhibitors of Plasmodium falciparum proliferation (AID 504749);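 note: 0% = DMSO vehicle and full inhibition = artemisinin control; nearly all actives have a fitted effect of over 60% in size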; details: P. falciparum in erythrocytes, SYBR Green DNA, 72 h
Method in brief: (§1)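 Quantitative HTS: compounds pinned into medium, infected erythrocytes added (0.3% parasitemia, 2.5% hematocrit), 72 h culture at 37 C under 5% CO2. Saponin/Triton lysis with SYBR Green I, overnight RT, then fluorescence read.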

ATS189 = test: as above; details: P. falciparum in erythrocytes, SYBR Green DNA, 72 h; series mostly up to 12.8 µM
Method in brief: as §1

CP201 = test: as above; details: P. falciparum in erythrocytes, SYBR Green DNA, 72 h; series mostly up to 12.8 µM
Method in brief: as §1

CP291 = test: as above; details: P. falciparum in erythrocytes, SYBR Green DNA, 72 h; series mostly up to 12.8 µM
Method in brief: as §1

DFO2036 = test: as above; details: P. falciparum in erythrocytes, SYBR Green DNA, 72 h; series mostly up to 12.8 µM
Method in brief: as §1

PC49 = test: as above; details: P. falciparum in erythrocytes, SYBR Green DNA, 72 h; series mostly up to 12.8 µM
Method in brief: as §1

TAB113 = test: as above; details: P. falciparum in erythrocytes, SYBR Green DNA, 72 h; series mostly up to 12.8 µM
Method in brief: as §1

[13] = at 7.69 µM (top of the series) unless noted
[14] = measured here: cell count channel max response
[15] = measured here: lipid channel max response
[16] = at 12.8 µM (top of the series), parasite line A
[17] = at 12.8 µM (top of the series), parasite line B

COc1c(O)cc2c(c1O)[C@@H]1O[C@@H](CO)[C@@H](O)[C@@H](O)[C@@H]1OC2=O
inactive: activity change, negative = inhibition [1, 13] 9.85% [at 17.2 µM] | Potency [2] | activity change, negative = inhibition [3] 4.01% [at 17.2 µM] | activity, negative = inhibition [4, 13] -7.81% [at 17.2 µM] | Potency [5] > 20.6 µM | Potency [6] > 20.6 µM | Potency [7] | Potency [8] | activity change, negative = inhibition [9] -2.39% | Potency [10] | outcome [11] | activity, negative = inhibition [12, 16] 5.83% | activity, negative = inhibition [12, 17] 11.9% | Potency (ATS189) | Potency (CP201) | Potency (CP291) | Potency (DFO2036) | Potency (PC49) | Potency (TAB113)
-7.08%: max response [9, 15]
-8.82%: max response [9, 14]

CC[C@H](NC(C)C)[C@H](O)c1ccc(O)c(O)c1
-4.02%: max response [9, 14]
active: Potency [2] 15.8 µM and 12.6 µM
inactive: activity change, negative = inhibition ([1]; at 17.2 µM (top of the series)) -20.6% | activity change, negative = inhibition ([1]; at 38 µM (top of the series)) -15.3% | activity change, negative = inhibition [3] -6.46% [at 17.2 µM] | activity, negative = inhibition ([4]; at 17.2 µM (top of the series)) 3.17% | activity, negative = inhibition ([4]; at 38 µM (top of the series)) -26.1% | Potency [7] | Potency [8] | activity change, negative = inhibition [9] -0.896% | Potency [10] | outcome [11] | activity, negative = inhibition ([12]; at 28.7 µM (top of the series), parasite line A) 4.3% | activity, negative = inhibition ([12]; at 28.7 µM (top of the series), parasite line B) -2.19% | Potency (ATS189) | Potency (CP201) | Potency (CP291) | Potency (DFO2036) | Potency (PC49) | Potency (TAB113)
-11.2%: max response [9, 15]

CC(=O)O[C@@H](C)C[N+](C)(C)C
-2.61%: max response [9, 14]
-4.64%: max response [9, 15]
inactive: activity change, negative = inhibition ([1]; at 17.2 µM (top of the series)) 20.9% | activity change, negative = inhibition ([1]; at 38 µM (top of the series)) 13.8% | Potency [2] | activity, negative = inhibition ([4]; at 17.2 µM (top of the series)) -1.77% | activity, negative = inhibition ([4]; at 38 µM (top of the series)) 30.8% | Potency [5] > 46 µM and > 20.6 µM | Potency [6] > 46 µM and > 20.6 µM | Potency [7] | activity change, negative = inhibition [9] -1.12% | Potency [10] | outcome [11] | activity, negative = inhibition [12, 16] 0.161% | activity, negative = inhibition [12, 17] 7.9% | Potency (ATS189) | Potency (CP201) | Potency (CP291) | Potency (DFO2036) | Potency (PC49) | Potency (TAB113)

CN1[C@@H](CC(=O)c2ccccc2)CCC[C@@H]1C[C@@H](O)c1ccccc1
-6.75%: max response [9, 15]
active: Potency [2] 31.6 µM and 5.01 µM
inactive: activity change, negative = inhibition ([1]; at 17.2 µM (top of the series)) -1.05% | activity change, negative = inhibition ([1]; at 38 µM (top of the series)) 6.06% | activity, negative = inhibition ([4]; at 17.2 µM (top of the series)) 0.159% | activity, negative = inhibition ([4]; at 38 µM (top of the series)) -8.54% | Potency [7] | Potency [8] | activity change, negative = inhibition [9] -0.989% | Potency [10]
-6.57%: max response [9, 14]
